Laboratory results from PubChem BioAssay (NCI).
Values joined by “and” are separate entries in the source; they are usually repeats but may differ in a detail not shown here. Equal values may be shown once. This is part of a sample that, as a whole, favours compounds with a hit. Of some 83,000 tested, about 20% had one in any assay.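 Cells were grown in 96-well plates and exposed to the test compound at a single concentration for 48 hours; results are reported as percent growth, with values below 10 considered active.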 A number with no mark means an inactive call. Active and inactive are the calls of the source.

Tested on: MDA-MB-468 breast
Experiment: NCI-60 one-dose screen, 48 h (100 = growth as untreated, 0 = no growth, -100 = all killed)
Settings: 10 µM unless noted

Row | Structure (SMILES) | growth
1 | NC(=O)c1cc(Cl)ccc1NC(=O)/C=C/c1ccccc1 | 30.7%
2 | COc1cccc(-c2nc(-c3ccc(NS(=O)(=O)c4ccccc4)cc3)[nH]c2-c2ccnc(Br)c2)c1 | 18.3%
3 | COc1cc(C(=O)c2cnc(-c3ccc4cc[nH]c4c3)[nH]2)cc(OC)c1OC | -23.2% (active)
4 | Fc1ccccc1CSc1ncnc2nc[nH]c12 | 97.6%
5 | CCCCCCNC(=O)Oc1ccc(/C(=C(/CC)Cc2ccccc2)c2ccc(OCCCN(C)C)cc2)cc1 | 89.5%
6 | O=C1CNCCN1 | 106%
7 | Cc1ccc2c(c1)sc1nc(-c3c[nH]c4ccccc34)c(Nc3ccccc3)n12 | 105%
8 | CN(C)c1ccc(-c2c(NC(C)(C)C)nc3c(OCCc4ccccc4)cccn23)cc1 | -19.6% (active)
9 | O=c1oc2ccc(F)cc2c(=O)n1-c1ccc(Br)cc1F | 0.698% (active)
10 | CN(C)CCOc1ccc(-c2nc3sccn3c2-c2ccnc(S(C)(=O)=O)n2)cc1 | 98.8%
11 | COc1cc(C(C)n2cc(-c3ccccc3)nn2)ccc1OC1CCCCC1 (configuration not stated) | 8.89% (active)
12 | Cc1cnc2nc(NN)[nH]n12 | 91%
13 | CC(C)(C)C(=O)/C=c1/[nH]c(=O)/c(=C/c2ccccc2O)s1 | 17.2%
14 | CCCS(=O)(=O)Nc1cccc(Nc2ncnc3cc(NC(=O)CCl)ccc23)c1Cl | -41.8% (active)
15 | COc1ccc(-c2[nH]c3ccc(OC)cc3c2C=C(C#N)C#N)cc1 | -13.7% (active)
16 | O=C(/C=C/C12c3ccccc3C(c3ccccc31)C1C(=O)N(c3ccc(Cl)cc3)C(=O)C12)c1ccccn1 (configuration not stated) | -9.41% (active)
17 | CCN(C)S(=O)(=O)Nc1cccc(Nc2ncnc3cc(NC(=O)CCl)ccc23)c1Cl | 9.82% (active)
18 | Nc1[nH]nc2nc(-c3ccccc3)n3c4ccccc4nc3c12 | 88.7%
19 | CC(=O)Nc1nc(C)c(C(=O)N/N=C/c2cccs2)s1 | 98.8%

Row | Structure (SMILES) | growth
20 | COc1cc(/C=C2/Oc3cc4occc4c(OC)c3C2=O)ccc1OCC(=O)Nc1ccncc1 | 105%
21 | O=C(CNC(=O)OCc1ccccc1)NCC(=O)Oc1ccc([N+](=O)[O-])cc1 | 106%
22 | C[C@@H](Oc1cc(-c2cnn(C3CCNCC3)c2)cnc1N)c1c(Cl)ccc(F)c1Cl | -79.8% (active)
23 | CC(C)NCCCNC1=C(Cl)C(=O)c2ccccc2C1=O | 34.6%
24 | COc1cc(Nc2ncc(F)c(Nc3ccc4c(n3)NC(=O)C(C)(C)O4)n2)cc(OC)c1OC | 27.7%
25 | O=C1c2c(c3c4ccccc4n(CCCCCCN4CCOCC4)c3c3[nH]c4ccccc4c23)C(=O)N1O | 103%
26 | CN1CCN(CCNc2nccc(-c3c(-c4cccc(O)c4)nc4sccn34)n2)S1(=O)=O | 79.4%
27 | NC(=O)CC1(c2ccccc2)CCCCC1 | 104%
28 | COc1cc(/C=C/C(=O)c2ccc(-n3cc(CN4CCN(c5cc6c(cc5F)c(=O)c(C(=O)O)cn6C5CC5)CC4)nn3)cc2)cc(OC)c1OC | 72.5%
29 | COC(=O)[C@H](Cc1ccccc1)NC(=O)[C@@H](OC)[C@@H]1Cc2cc3cc(OC4CC(OC5CC(O)C(O)C(C)O5)C(O)C(C)O4)c(C)c(O)c3c(O)c2C(=O)[C@H]1OC1CC(OC2CC(OC3CC(C)(O)C(O)C(C)O3)C(O)C(C)O2)C(O)C(C)O1 (some centres not stated) | -36.7% (active)
30 | N#Cc1ccc(OC(=O)Nc2c(Cl)cc(Cl)cc2Cl)cc1 | 97%
31 | CN1CCN(c2ccc(Nc3nc(NCCCNS(=O)(=O)c4ccc(Cl)cc4)c4sccc4n3)cc2)CC1 | -47.7% (active)
32 | Nc1ccc(-c2cccs2)cc1NC(=O)c1ccc(CCCC(=O)Nc2ccc(C3CC3N)cc2)cc1 (configuration not stated) | 69.6%
33 | O=C1C=CC(=O)N1c1ccc2ccccc2c1 | 51.3% and 62.7%
34 | CN[C@@H]1C[C@H]2O[C@@](C)([C@@H]1OC)n1c3ccccc3c3c4c(c5c6ccccc6n2c5c31)C(=O)N[C@H]4O | -56.3% (active)
35 | COc1cc2c(cc1-c1c(C)noc1C)ncc1nc(C3CCOCC3)n([C@@H](C)COC(F)F)c12 | 47.5%
36 | COc1ccc(CCN2C(=O)CCSC2=S)cc1 | 10.7%
37 | CCc1cccc(Sc2cc(C(=O)N3Cc4ccc(OCCN(C)C)cc4C3)ccc2O)c1 | 30.6%
